Consider 37 compounds from PubChem BioAssay (NCI).

This is part of a sample that, as a whole, favours compounds with a hit. Of some 83,000 tested, about 20% had one in any assay.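 In brief: 96-well plates, 48 h treatment, single concentration, percent growth endpoint.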 A number with no mark means an inactive call. Calls of active or inactive are those of the source. How the source made its calls: active means growth percent below 10; inactive means the rest.

The test system of one test is SK-MEL-2 melanoma. As to the kind of experiment: NCI-60 one-dose screen, 48 h (100 = growth as untreated, 0 = no growth, -100 = all killed). The note with it: 1 µM.
Take `CC/C(=C(/c1ccc(O)cc1)c1ccc(OCCN(C)C(=O)COCCOCCNC(=O)c2ccc3c(c2)CN([C@@H]2CCC(=O)NC2=O)C3=O)cc1)c1ccccc1`: the growth was 101%.
Same read-out and setting: next, `CC/C(=C(/c1ccc(O)cc1)c1ccc(OCCN(C)C(=O)CCOCCNC(=O)Cc2ccc3c(c2)CN([C@@H]2CCC(=O)NC2=O)C3=O)cc1)c1ccccc1`: 101%; `CC/C(=C(/c1ccc(O)cc1)c1ccc(OCCN(C)C(=O)COCCOCCNC(=O)Cc2ccc3c(c2)CN([C@@H]2CCC(=O)NC2=O)C3=O)cc1)c1ccccc1`: 95.4%; `CC/C(=C(\c1ccc(O)cc1)c1ccc(OCCNC)cc1)c1ccccc1`: 95.1%.
For the compound `CC/C(=C(\c1ccc(O)cc1)c1ccc(OCCN(C)C(=O)CCOCCNC(=O)c2ccc3c(c2)CN([C@@H]2CCC(=O)NC2=O)C3=O)cc1)c1ccccc1`, the growth is 103%.
Same read-out and setting: next, `CC/C(=C(\c1ccc(O)cc1)c1ccc(OCCN(C)C(=O)COCCNC(=O)Cc2ccc3c(c2)CN([C@@H]2CCC(=O)NC2=O)C3=O)cc1)c1ccccc1`: 82.5%.

Still in this test, the particulars now being: 10 µM.
In the case of `CC/C(=C(/c1ccc(O)cc1)c1ccc(OCCN(C)C(=O)COCCOCCNC(=O)c2ccc3c(c2)CN([C@@H]2CCC(=O)NC2=O)C3=O)cc1)c1ccccc1`, the growth is 93.5%.
On the same count and under the same terms, next, `CC/C(=C(/c1ccc(O)cc1)c1ccc(OCCN(C)C(=O)CCOCCNC(=O)Cc2ccc3c(c2)CN([C@@H]2CCC(=O)NC2=O)C3=O)cc1)c1ccccc1`: 74.7%.
The same measure, in the same setting: as for `CC/C(=C(/c1ccc(O)cc1)c1ccc(OCCN(C)C(=O)COCCOCCNC(=O)Cc2ccc3c(c2)CN([C@@H]2CCC(=O)NC2=O)C3=O)cc1)c1ccccc1`, the figure is 64.1%.
Take `CC/C(=C(\c1ccc(O)cc1)c1ccc(OCCNC)cc1)c1ccccc1`: the growth is 98.7%.
As for `CC/C(=C(\c1ccc(O)cc1)c1ccc(OCCN(C)C(=O)CCOCCNC(=O)c2ccc3c(c2)CN([C@@H]2CCC(=O)NC2=O)C3=O)cc1)c1ccccc1`, the growth was 101%.
On the same count and under the same terms, next, `CC/C(=C(\c1ccc(O)cc1)c1ccc(OCCN(C)C(=O)COCCNC(=O)Cc2ccc3c(c2)CN([C@@H]2CCC(=O)NC2=O)C3=O)cc1)c1ccccc1`: 56.8%.

Still in this test, the particulars now being: 10 µM unless noted.
In the case of `O=C(Nc1ccc(S(=O)(=O)N2CCCCC2)cc1)C(Cl)Cl`, the growth was 104%.
Same read-out and setting: next, `O=C(c1ccc(Cl)cc1)C1[C@H](c2ccccc2Cl)[C@@H](c2ccccc2)NC12C(=O)Nc1ccccc12` (stereo partly drawn): -85.3% (active); `O=C(c1ccc(O)cc1)C1[C@H](c2ccc(Cl)cc2)[C@@H](c2ccccc2)NC12C(=O)Nc1ccccc12` (stereo partly drawn): -72.3% (active).
As to `Cc1ccc2nc(SCc3ccccc3F)n(-c3ccccc3)c(=O)c2c1`, the growth was 102%.
Still for that read-out and setting: as for `CCCCNc1ccc2c3c(cccc13)C(=O)N(NCC(O)COc1ccc3c(C)cc(=O)oc3c1)C2=O` (stereo not drawn), the figure is 96.9%; as for `c1n[nH]cc1-c1nc2ccc3[nH]ncc3c2c2c1CC1(CC2)COC1`, 18.3%; as for `CCN1CCN(Cc2ccc(C(=O)Nc3cccc(Nc4ccc5c(OC)cccc5n4)c3)cc2C(F)(F)F)CC1`, -76% (active).
The same measure, in the same setting: next, `O=C(NN1C(=O)/C(=C/C=C/c2ccc([N+](=O)[O-])o2)SC1=S)c1ccc([N+](=O)[O-])cc1`: -89.8% (active); `C=CCn1c(O)c(N=Nc2nc(-c3cc4ccccc4oc3=O)cs2)c2ccccc21`: 64.4%; `CCCCCCCCCCCCCCCCCC(=O)Nc1ccc(OC)cc1`: 102%.
Still for that read-out and setting: as for `Cn1cc(-c2cc(N)n3nc(-c4c[nH]c5ccc(Cl)cc45)cc3n2)c2cc(Br)cnc21`, the figure is -49.9% (active); as for `COC(=O)c1ccc(-c2c(-c3ccccc3)c(F)c3oc(C(=O)OC)c(N)c3c2-c2ccccc2)cc1`, 99.6%; as for `COc1ccc(-c2nc3ccccc3n2CC(=O)N=Nc2c(O)[nH]c3ccc(Br)cc23)cc1`, 85.4%.
`O=C(N/N=C/c1c[nH]c2ccccc12)Nc1ccccc1Cl`: the growth was 13.9%.
For the compound `COc1ccc(CCC2NCCc3c(Br)c4c(c(OC)c32)OCO4)cc1` (stereo not drawn), the growth was -16.9% (active).
Turning to `CN(C)c1nc(NCCNS(=O)(=O)c2ccc(C(=O)/C=C/c3ccc(Cl)cc3)cc2)nc(N2CCOCC2)n1`, the growth was 68.9%.
`COc1ccccc1NC(=O)N/N=C/c1c[nH]c2ccccc12`: the growth was -24.9% (active).
Take `O=C1/C(=C/c2cnc(-c3ccccc3)s2)SC(=S)N1Cc1ccc2c(c1)OCO2`: the growth was 72.7%.
Take `N#CC1=C(c2cccs2)Nc2c(c(-c3ccccc3)nn2-c2ccccc2)C12C(=O)Nc1ccccc12` (stereo not drawn): the growth is 90.1%.
As to `COc1ccc2[nH]c(=O)cc(-n3ncc(C(=O)/C=C/c4cc(OC)c(OC)c(OC)c4)c3C)c2c1`, the growth was -28.3% (active).
The same measure, in the same setting: as for `C[C@H](NC(=O)c1ccc2c(-c3ccc(C(F)(F)F)cc3)cccc2c1)c1ccccn1`, the figure is 67.2%; as for `Cn1cc(Nc2ncnc(-c3ccc(N4CCCC4)c(C#N)c3)n2)cn1`, 88.4%.
Still for that read-out and setting: next, `CCCCCCCCc1cccc(CC(=O)Nc2ccc(C)cc2C(=O)O)c1`: 86.3% [25 µM]; `O=C1CCC(N2C(=O)c3cccc(NCCCCCC(=O)N4CCN(c5ccc6nc7c(nc6c5C(F)(F)F)C(=O)c5ncccc5C7=O)CC4)c3C2=O)C(=O)N1` (stereo not drawn): -74.6% (active); `CN1C(=O)/C(=C\C(=O)c2cc3ccccc3oc2=O)c2ccccc21`: 65.1%.
Same read-out and setting: as for `Cc1ccc2nc(NC(=O)Nc3cccc(Cl)c3)sc2c1`, the figure is 114%.
For the compound `O=C1Nc2ccccc2/C1=C\c1ccc(OCC(=O)c2ccc(Br)cc2)cc1`, the growth is 72.4%.
On the same count and under the same terms, next, `COc1ccc2[nH]cc(-c3cc(N)n4nc(-c5c[nH]c6ccccc56)cc4n3)c2c1`: -63.7% (active).
For the compound `Cn1cc(-c2cc(N)n3nc(-c4c[nH]c5ccc(Cl)cc45)cc3n2)c2cccnc21`, the growth was 81%.
For the compound `Cc1ccc(-c2cc(C(=O)N=Nc3c(O)[nH]c4ccc(F)cc34)c3ccccc3n2)cc1`, the growth was 107%.
For the compound `O=C(NN1C(=O)/C(=C/C=C/c2ccc([N+](=O)[O-])o2)SC1=S)c1ccncc1`, the growth was -79.3% (active).
